Compound activity as filed in PubChem BioAssay.
The entries come from a sample that favours hits as a whole.
PNC assembly inh = inhibitors of perinucleolar compartment assembly | activity change (PNC), negative = inhibition, % at 10 µM | AID 2417 | PC3M PTB-GFP, PNC prevalence imaging, 16 h; hits give low values | 140,000 compounds, 3.1% hits;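 active means readout at or below -70, meaning at least 70% loss of cells showing the perinucleolar compartment, a nuclear body marking cancer cells; inconclusive means readout between -30 and a set limit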;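 further: plate controls were DMSO wells for no effect and camptothecin positive control wells for full effect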
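Compounds are pinned in duplicate onto adhered PC3M cells stably expressing GFP-tagged PTB and incubated 16 h at 37 C. Cells are then fixed, nuclei stained with Hoechst, and PNC-positive cells counted.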
HTT aggregate = mutant huntingtin aggregation inhibition; PC12 HttQ103-GFP aggregates, Acumen cytometry, 40 h; Potency, µM (doses to about 46.1 µM), without a hit: at the highest dose activity change, negative = inhibition, actives largely listed as inhibitors; 220,000 compounds, 1.1% hits; AID 1688; further: potency means the concentration at half of the fitted maximal effect; on the % scale 0 is the no-effect control and ±100 the full control effect; nearly all actives have a fitted effect of over 60% in size
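Quantitative HTS on tebufenozide-induced (100 nM) PC12 cells stably expressing polyQ103 Huntingtin exon 1–GFP. Reduction of bright GFP aggregates, detected by laser scanning cytometry after lysis, identified actives across the titration.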
HTT cytoprotect = cytoprotection in Huntington HTT-Q103 PC12 cell model | PC12 HTT-Q103 induced, cytoprotection, ATP luminescence, 40 h | Potency, µM (highest dose often 56.4 µM), inactives show cytoprotection (ATP increase), usual class: activators | 230,000 compounds, 0.14% hits | AID 1471; further: potency means the concentration at half of the fitted maximal effect; % of control where 0% means no effect; nearly all actives have a fitted effect of over 45% in size
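Stable PC12 Q103-GFP cells in serum-supplemented, phenol red-free DMEM; induction by tebufenozide at 100 nM final; compound dose series; cell viability quantified luminescently from ATP.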
* = called active by the depositor; ? = inconclusive; / = not tested or not shown; [ ] = dose if it differs, or a comment. Unless noted, the call rests on the fitted dose curve; in most records, active means well fitted curve in the direction sought with a large enough effect; inconclusive means small, poorly fitted or top-dose-only effect, or another doubt; inactive means no such curve, though single readings can be large; an effect the other way counts as inactive or inconclusive.

SMILES | PNC assembly inh | HTT aggregate | HTT cytoprotect
COc1cc(S(=O)(=O)N2CCC(c3nc4ccccc4s3)CC2)ccc1S(=O)(=O)N1CC(C)CC(C)C1 (configuration not stated) | 257 | -11% | 4%[10 µM]
COc1ccc2[nH]c3c(c2c1)CCn1c-3nc2ccccc2c1=O | ? | -7% | -52%
CC1=CC(C)(C)Nc2ccc(OC(=O)C(C)N3C(=O)c4ccccc4C3=O)cc21 (configuration not stated) | -2 | 2%[9.22 µM] | -13%[10 µM]
Cc1cc(C)nc(SCCS(=O)Cc2ccc(Cl)cc2)n1 (configuration not stated) | -110* | 5% | -6%[10 µM]
Cc1ccc(NC(=O)c2ccc(OC(=O)c3ccco3)cc2)cc1 | ? | -16% | -75%[0.074 µM]
CN(C)C=Nc1c(C(=O)c2ccccc2)sc2nccc(N(C)C)c12 | 29 | 6.3µM* | /
COc1ccccc1C(=O)NC(=Nc1nc2ccccc2o1)NC(=O)c1ccccc1OC | -82* | 10µM* | -18%[10 µM]
N#CC12CCCCC1CC1CCCCC1(C#N)N2Cc1cccnc1 (configuration not stated) | -87* | 9% | 4%
O=C(O)c1ccc(-c2nc(-c3ccccc3)c(-c3cccs3)[nH]2)cc1 | / | -25%[9.22 µM] | -8%[10 µM]
CCC(=O)c1cc2c(C)cc(=O)oc2c(C)c1OC | ? | -33% | -3%[10 µM]
CCC(NC(=O)C1CCC1)c1ccccc1 (configuration not stated) | -100* | -10% | 12%[10 µM]
Nc1ccc2cc3ccc(N)cc3nc2c1 | / | 13µM* | -17%
O=C1C2CCCN2C(c2ccc(F)cc2)N1c1ccc(Cl)cc1 (configuration not stated) | -98* | 2% | -34%
O=C(NCCCn1ccnc1)c1cc(-c2ccc(Br)cc2)on1 | / | -19% | -47%
COc1ccc(C2C(C#N)=C(SCC(=O)Nc3ccc(C)cc3)NC3=C2C(=O)CC(C)(C)C3)cc1 (configuration not stated) | 7 | 11µM* | -43%
CCOc1ccc(NC2=C(OC)C(=O)c3ccccc3C2=O)cc1 | 9 | ? | -60%[10 µM]
COc1ccc(Nc2nc(N)nc(CSc3nc(C)cc(C)n3)n2)cc1 | / | -1%[9.22 µM] | 6%[10 µM]
Cc1cc(C)nc(SCc2ccc(C(=O)O)o2)n1 | 29 | -8% | 5%
OC(C#CCN1CCCCC1)c1ccccc1 (configuration not stated) | 10 | ? | -15%
CCCCNC(=O)NNC(=O)c1ccc(F)cc1 | -10 | 22% | /
CCCNC(=O)c1cc2c3ccccc3n(C)c2s1 | 21 | -5% | 8%[10 µM]
O=C(Cn1nnc2ccccc21)OCC(=O)c1ccc(Cl)cc1 | / | -17%[9.22 µM] | -6%[10 µM]
CCOc1ccc(-c2nn3c(-c4ccc(OC)cc4)nnc3s2)cc1 | -24 | 5% | 1%
O=C1CC(N2CCN(c3ccccc3F)CC2)C(=O)N1c1ccc2c(c1)OCCO2 (configuration not stated) | 30 | 15% | -7%
CCCC(=O)Nc1ccc(NC(=O)c2cccc(OC)c2)nc1 | -18 | 25% | -17%
SMILES | PNC assembly inh | HTT aggregate | HTT cytoprotect
CNc1nnc(-c2ccc(N(C)C)cc2)s1 | -95* | -14% | -61%[10 µM]
Cc1ccc(Cn2c(/C=C/c3ccco3)nc3ccccc32)cc1 | -19 | ? | -86%[10 µM]
O=C(N/N=C/c1cc([N+](=O)[O-])ccc1O)c1ccc2c(c1)OCCO2 | 29 | 14µM* | 25%[10 µM]
CN(Cc1nccn1C)C(=O)CC1C(=O)NCCN1CC(c1ccccc1)c1ccccc1 (configuration not stated) | / | -5%[9.22 µM] | -12%[10 µM]
O=C(c1cc(Cl)ccc1Cl)N1CCN(c2ccccn2)CC1 | 26 | -17% | -2%
O=C(/C=C/c1ccc([N+](=O)[O-])cc1)N1CCN(c2ccccc2F)CC1 | ? | 5% | /
COc1cccc(-c2nc(C(N)=O)c3[nH]c(=O)n(-c4cccc(Cl)c4)c3n2)c1OC | -4 | 19% | -2%
Cc1cc(=O)c2ccccc2n1CC(=O)NCc1ccccc1 | -96* | -13% | /
O=C(Nc1cccc(F)c1)c1ccc(-c2ccccc2C(F)(F)F)o1 | -10 | 9% | /
COc1cc(C(=O)O/N=C2\C=CC(=O)C(C)=C2)cc(OC)c1OC | 112 | 11µM* | -113%
Cn1c(=O)c(-c2cc(Br)ccc2N)nc2ccccc21 | ? | 13µM* | -4%[10 µM]
O=C(N/N=C/c1c(Cl)cccc1Cl)c1ccc(F)cc1 | 3 | 6% | -11%
COc1ccc(CCNS(=O)(=O)c2ccccc2)cc1OC | -23 | 3.5µM* | -3%
CSc1nsc(N/N=C/c2ccc3c(c2)OCO3)c1C#N | / | -3% | -56%
Cc1ccc2nc(C(F)(F)F)c(C#N)c(N)c2c1 | -22 | ? | 26%
COc1ccc(S(=O)(=O)N(CC(=O)N2CCN(c3ccccc3)CC2)c2ccccc2)cc1 | -112* | 17% | 8%
Cc1c(C=N)c(O)n(C)c(=O)c1C#N | / | 11%[9.22 µM] | 16%[10 µM]
O=C1Nc2ccc(Br)cc2C1(O)Cc1ccccn1 (configuration not stated) | -114* | 4% | -18%[10 µM]
COC(=O)c1ccc2c(c1O)C(=O)c1ccccc1C2=O | -28 | -19% | -25%
CC(=O)c1noc(C)c1C(=O)Nc1nccs1 | -93* | 16% | 11%
O=C(Oc1ccc2c(-c3ccccc3)cc(=O)oc2c1)C1CCCCC1 | 74 | ? | -53%
COCC(=O)N1CCC2(CCN(Cc3ccccc3OC)CC2)CC1 | / | / | 13%
Cc1cc(NC(=O)C(=O)NCCN2CCN(C(=O)c3cccs3)CC2)ccc1Br | -100* | ? | -2%[10 µM]
COc1ccc(-n2nnc3c(SCC(=O)Nc4ccc5c(c4)OCCO5)ncnc32)cc1 | -83* | 8% | -53%
Cc1ccc(SCc2cn3cccnc3n2)cc1 | -29 | 15% | -13%
SMILES | PNC assembly inh | HTT aggregate | HTT cytoprotect
CCOC(=O)c1ccccc1NC(=O)c1cncc(Br)c1 | -93* | -12% | 4%
O=C(NCc1ccco1)c1csc(Nc2ccccc2Cl)n1 | -117* | -18% | 5%[10 µM]
Cc1ccc(Cn2cccc2/C=C2/C(=N)N3C=CSC3=NC2=O)cc1 | 48 | 6% | ?
Cc1cccc(NC(=S)N(CCN(C)C)Cc2cc3cc(C)cc(C)c3[nH]c2=O)c1 | 3 | -2% | -2%[10 µM]
CCCCC[C@H](O)/C=C/C1=C(CCCCCCC(=O)O)C(=O)CC1 | -115* | 17% | ?
CCOc1cccc(OCCCCn2ccnc2)c1 | 30 | -29% | 2%[10 µM]
O=C(c1ccc(=O)oc1)N1CCN(C(c2ccccc2)c2ccccc2)CC1 | ? | -12% | -8%
Cc1ccc(N/C=C(/C#N)c2ccsc2)cc1 | 13 | 2% | -5%
S=c1[nH]nc(-c2cccnc2)n1-c1ccccc1 | -88* | 11% | -16%[10 µM]
Nc1nc(CCl)nc(Nc2cccc3ccccc23)n1 | / | -10%[9.22 µM] | -3%[10 µM]
O=C(CNC(=O)c1cccs1)OCC(=O)c1ccc2ccccc2c1 | 29 | -8% | -2%
CCc1ccccc1N1CC23C=CC(O2)C(C(=O)O)C3C1=O (configuration not stated) | -5 | -9% | 16%[10 µM]
Cc1ccccc1CS(=O)(=O)c1nnc([C@H](CC(C)C)NC(=O)OC(C)(C)C)o1 | 44 | ? | -167%[0.074 µM]
CC1(C)CC(=O)C2=C(C1)NC(=O)CC2c1cccc(F)c1 (configuration not stated) | 72 | -1% | -13%[0.074 µM]
